Screen size: about 1,200 compounds; about 290 (24%) were called active. About 3% were inconclusive and are not listed.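 Rule for the calls: active = compounds lowering cell viability signal with fitted half-maximal concentration at most ten times their highest tested concentration; inconclusive = flat fit with 30 to 70% signal loss, or poor fit; inactive = the rest.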 Only a sample is shown. Entries with a potency or affinity are not part of this list.
test: HEK293T cell viability reduction, dose response, cytotoxicity control for LMP1 NF-kB inhibitor project, CellTiter-Glo luminescence, cherry-picks (AID 504861); settings: CellTiter-Glo ATP luminescence, 48 h; series mostly up to 26 µM

SMILES	outcome
CCN(CC(=O)Nc1ccc(NC(C)=O)cc1)C(=O)c1cccnc1Sc1ccc(C)c(C)c1	inactive
Cc1ccccc1C(=O)NC(=S)Nc1ccc(N2CCN(C(=O)c3ccccc3)CC2)cc1	inactive
Cc1ccc(CNC(=O)C(=O)NCC2OCCN2S(=O)(=O)c2ccc(Cl)cc2)cc1 (stereo unspecified)	inactive
CN1CCN(/N=C/c2ccc(N(c3ccccc3)c3ccccc3)cc2)CC1	inactive
O=[N+]([O-])c1ccc(O)c(/C=N/Nc2ncnc3c2cnn3-c2ccccc2)c1	inactive
COc1cccc(/C=N/Nc2ncnc(N)c2[N+](=O)[O-])c1OC	inactive
Cc1cc(C(=O)COc2cccnc2[N+](=O)[O-])c(C)n1-c1ccccc1F	inactive
Cc1ccsc1-c1nc(CSCC(=O)N2CCN(c3ccccc3)CC2)c(C)o1	inactive
Oc1c(N=NC(=S)Nc2ccccc2F)c2ccccc2n1Cc1ccc(F)cc1	inactive
COc1ccc(Cn2c(SCc3cc(C)ccc3C)nc3cc(OC)c(OC)cc3c2=N)cc1	inactive
COc1ccc(-c2cn3nc4c(nc3n2)CCCC4)cc1	inactive
CCOC(=O)C1=C(C)NC(C)=C(C(=O)OCC)C1C(=O)OCC(=O)N(C)C1CCS(=O)(=O)C1 (stereo unspecified)	inactive
O=C(CCCN1C(=O)/C(=C/c2ccccc2Cl)SC1=S)NNC(=O)c1ccccc1Cl	inactive
Cc1cc(C(=O)CSc2nnc(-c3cccs3)o2)c(C)n1-c1ccccc1	inactive
O=C(O)CN1C(=O)/C(=C\c2ccccc2OCc2ccc(Cl)cc2Cl)SC1=S	inactive
O=c1c2cnn(-c3ccccc3)c2nc(-c2cccs2)n1-c1ccc(Br)cc1	inactive
COc1ccc(N2CCN(CCNC(=O)CCCn3c(=O)[nH]c4cc(Cl)ccc4c3=O)CC2)cc1	inactive
COc1cc(C(=S)N2CCOCC2)cc(OC)c1OC(=O)c1ccc(F)cc1	inactive
COc1ccc(NC(=O)c2ccc(-c3ccccc3)cc2)cc1S(=O)(=O)N1CCOCC1	inactive
CC(C)CCNC(=O)C1CCN(S(=O)(=O)c2ccc3c(c2)CC(C)N3C(=O)C2CC2)CC1 (stereo unspecified)	inactive
COc1ccc(OC)c(S(=O)(=O)NC(C)CCc2ccccc2)c1 (stereo unspecified)	inactive
COc1ccc(C(=O)CSc2nnc(Cc3ccccc3)o2)cc1	inactive
Cc1ccc(-c2nc3cccnc3o2)cc1NC(=O)COc1ccc(C(C)(C)C)cc1	inactive
CCc1ccc(C(=O)COC(=O)c2cccc(N3C(=O)c4c(C)nc5ccccc5c4C3=O)c2)cc1	inactive
CCOC(=O)Cc1csc(N/N=C\c2ccc(N(C)C)cc2)n1	inactive
O=C(OCc1ccccc1F)c1cc2ccccc2cc1O	inactive

SMILES	outcome
Cc1cc(OCC(=O)Nc2cnn(CCCC(=O)O)c2)ccc1Cl	inactive
C=CCn1c(SCc2ccc3nonc3c2)nnc1-c1cccs1	inactive
CCOC(=O)c1sc(NC(=O)CNCc2ccccn2)c(C(=O)OCC)c1C	inactive
Cc1ccc(-n2ccc(=O)c(C(=O)Nc3ccc(S(=O)(=O)N4CCOCC4)cc3)n2)cc1	inactive
Cc1ccnc(NC(=O)c2sc3ccccc3c2Cl)c1	inactive
Oc1c(N=NC(=S)Nc2ccccc2F)c2ccccc2n1Cc1ccccc1	inactive
Cc1ccc(S(=O)(=O)NC(CC(C)C)C(=O)NCC(c2ccco2)N2CCCCC2)cc1 (stereo unspecified)	inactive
CCCCCn1c(N2CCOCC2)nc2c1c(=O)n(CC(N)=O)c(=O)n2C	inactive
O=C(NCCOc1ccccc1)c1ccc2c(c1)OCO2	inactive
C(=Cc1nc2ccccc2o1)c1ccc2c(c1)OCO2	inactive
Cc1cc(C)c(OCCn2ccnc2)c(C)c1	inactive
COc1ccc2oc(C(=O)NCCc3ccccc3)c(C)c2c1	inactive
COc1ccc(-c2nnc(NC(=O)c3ccc(S(=O)(=O)N4CCCc5ccccc54)cc3)o2)cc1	inactive
O=C1N[C@@H](Cc2c[nH]c3ccccc23)COC(=O)[C@H](Cc2ccc(F)cc2)C/C=C\C[C@H]1CC(=O)N(CCO)Cc1ccccc1	inactive
Cc1sc2ncnc(N3CCC(C(=O)Nc4ccccc4C(C)(C)C)CC3)c2c1C	inactive
Cc1sc2ncn(CC(=O)N3CCC(C(N)=O)CC3)c(=O)c2c1S(=O)(=O)N1CCOCC1	inactive
O=c1oc2ccccc2c(O)c1/C=N/c1ccccn1	inactive
CC1(C)Cc2nc3sc4c(SCC(=O)O)ncnc4c3cc2CO1	inactive
COc1ccc(C(=O)N2CC(=O)Nc3ccccc32)cc1S(=O)(=O)N1CCCC1	inactive
CCOc1ccc(S(=O)(=O)N2CCC(C(=O)NCCc3ccc(S(N)(=O)=O)cc3)CC2)cc1	inactive
CCOc1ccc(NC(=S)N=Nc2c(O)[nH]c3ccccc23)cc1	inactive
CSc1oc(-c2ccc(F)cc2)nc1S(=O)(=O)c1ccc(F)cc1	inactive
O=C(CN1C(=O)C2C3C=CC(C3)C2C1=O)NCCC1=CCCCC1 (stereo unspecified)	inactive
O=C(Cc1ccc(Cl)cc1)NCC(=O)N1CCCCC1	inactive
CCCCN1C2CCCC1CC(NC(=O)C1CCCCC1)C2 (stereo unspecified)	inactive

Source: PubChem BioAssay AID504861 (Broad Institute, 2011)
